Screening results: PubChem, National Center for Advancing Translational Sciences (NCATS)
The list is not random: actives were taken first. Their share in the collection is about 2.4%.
Cruzain inh Det = cruzain (T. cruzi) inhibition with detergent. purified cruzain, Z-FR-AMC fluorescence, 0.01% Triton. P25779. AID 1478. 200,000 tested, 0.43% active. Potency, µM, actives largely listed as inhibitors; note: nearly all actives have a fitted effect of over 40% in size
Target sequence (P25779 123-467 limits assumed): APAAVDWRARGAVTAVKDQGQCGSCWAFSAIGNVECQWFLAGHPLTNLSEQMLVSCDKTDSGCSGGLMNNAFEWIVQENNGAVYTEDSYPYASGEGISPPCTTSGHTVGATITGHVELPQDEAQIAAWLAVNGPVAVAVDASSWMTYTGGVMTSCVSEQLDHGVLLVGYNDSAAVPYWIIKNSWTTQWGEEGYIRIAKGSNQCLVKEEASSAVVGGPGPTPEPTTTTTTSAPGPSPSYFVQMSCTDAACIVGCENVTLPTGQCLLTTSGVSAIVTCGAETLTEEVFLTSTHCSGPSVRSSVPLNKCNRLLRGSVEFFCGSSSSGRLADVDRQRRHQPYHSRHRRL
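Sodium acetate buffer (100 mM, pH 5.5) containing 5 mM DTT and 0.01% Triton X-100 hosted 1.5 nM cruzain and test compound for 15 min at room temperature. Cleavage of 2 uM Z-FR-AMC was then tracked by fluorescence.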
Cruzain noTriton = blocks cruzain activity in detergent-free assay | Potency, µM, most hits filed as inhibitors | 200,000 tested, 2.3% active | purified cruzain, Z-FR-AMC fluorescence, no detergent | AID 1476 | P25779; note: nearly all actives have a fitted effect of over 40% in size
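Detergent-free condition (0.00005% Triton X-100) in acetate buffer pH 5.5 with DTT. 1.5 nM enzyme and compound were pre-mixed 15 min, then 2 uM Z-FR-AMC substrate added; reaction progress from fluorescence change between first and third reads (60 s).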
Each line names hits and unclear results; the compound was inactive in the other large screens; ! = repeats disagree. Calls come from the whole dose curve; as a rule, active = well fitted curve in the direction sought with a large enough effect; inconclusive = small, poorly fitted or top-dose-only effect, or another doubt; inactive = no such curve, though single readings can be large; an effect the other way counts as inactive or inconclusive.

COc1ccc(S(=O)(=O)n2nc(OC(=O)c3ccc(C)cc3)cc2N)cc1	none
Cc1ccc(N2C(=O)[C@@H]3[C@H](C2=O)[C@H]2C=C(C(=O)c4ccccc4)C=CN2[C@@H]3C(=O)c2ccc(Cl)cc2)cc1	Cruzain noTriton 3.16µM
CC(/C=N/NC(=O)Cc1cc(=O)[nH][nH]1)=C\c1ccccc1	none
O=C(O)C[C@H](Cc1ccccc1Cl)C(=O)O	none
Cc1nn(C)c(Cl)c1S(=O)(=O)N[C@@H](c1ccccc1)[C@]1(C)C[C@H]1[C@@H](C)C(=O)Nc1ccc2ccccc2c1	none
Fc1ccccc1-n1[nH]nnc1=S	Cruzain inh Det 20µM, Cruzain noTriton 13µM
Cc1ccc(-c2csc3nc(SCC(N)=O)n(Cc4ccccc4)c(=O)c23)cc1	none
COc1ccc(S(=O)(=O)n2nc(OC(=O)c3cccs3)cc2N)cc1	Cruzain inh Det inconclusive, Cruzain noTriton 12.6µM
Clc1ccc(-c2nnc(SCc3ccon3)o2)c(Cl)c1	none
Cc1cccc(N2CCN(C(=O)C3CCCN(S(=O)(=O)c4cccc5nsnc45)C3)CC2)c1C (stereo not drawn)	none
CCOC(=O)c1sc2nc(SCC(=O)NCc3ccco3)n(Cc3ccccc3)c(=O)c2c1C	Cruzain noTriton 7.9µM
CC(=O)N[C@H](c1ccccc1)[C@@]1(C)C[C@@H]1[C@@H](C)C(=O)Nc1ccc2ccccc2c1	none
Cc1ccc(S(=O)(=O)Nc2cccc3cccnc23)cc1	none
c1ccc(CNc2ncncc2-c2ccc3c(c2)OCO3)cc1	none
O=C(CSc1nc2ccccc2s1)c1sc2sc3ccccc3[n+]2c1O	none
COC(=O)c1c(NC(=O)COc2ccccc2Cl)sc2c1CCC(C(C)(C)C)C2 (stereo not drawn)	none
COc1ccc(CN2CCc3nc(N4CCN(c5ccc(F)cc5)CC4)ncc3C2)c(OC)c1OC	none
CC(=O)c1c(C)[nH]c(C(=O)COC(=O)CNS(=O)(=O)c2ccccc2)c1C	none
O=C(O)CCC(=O)N1CCN(c2nc(-c3ccccc3Cl)c3cc(Br)ccc3n2)CC1	Cruzain noTriton inconclusive
Cc1ccc(CNc2ncnc3c2cnn3-c2ccccc2)cc1	Cruzain noTriton 25µM
CSc1ccc(C(=S)N2CCN(C)CC2)cc1	none
Cc1cccc(NC(=O)Cn2c(=O)oc3cc(S(=O)(=O)N4CCCCCC4)ccc32)c1	none
Cc1cc(NC(=O)CC2CCCC2)n(-c2nc3ccccc3[nH]2)n1	none
COc1ccc(-c2csc(N3C(=O)C4C5c6ccccc6C(c6ccccc65)C4C3=O)n2)cc1 (stereo not drawn)	Cruzain noTriton 16µM
CCOc1ccc(-c2cn(-c3ccc(C)cc3)c(SCC(=O)Nc3ccc(C)cc3)n2)cc1	Cruzain noTriton 25µM
CCOc1ccc(NC(=O)c2cnn(-c3ccc(C)c(C)c3)c2C2CCN(C(=O)OC(C)(C)C)CC2)cc1	none
CCOc1ccc(-c2cc3nc(C4CCN(C(=O)OC(C)(C)C)CC4)c(C(=O)Nc4ccc(C)cc4Cl)cn3n2)cc1	Cruzain noTriton inconclusive
CC(=O)NC1CC(=O)N(c2ccc3c(c2)OCCO3)C1 (stereo not drawn)	none
N[C@H](CP(=O)(O)O)C(=O)O	none
O=S(=O)(c1ccc(F)cc1)c1nc(-c2ccco2)oc1Nc1ccc(F)cc1	Cruzain noTriton inconclusive
CCSC1=C(C#N)C(c2cccs2)C(C(=O)OC)=C(C)N1 (stereo not drawn)	none
CCCCCn1c(N)c(-c2nc3ccccc3o2)c2c([N+](=O)[O-])nn(CC)c(=O)c21	Cruzain noTriton 10µM
CCOc1ccc(-c2cc3nc(C4CCN(C(=O)OC(C)(C)C)CC4)c(C(=O)Nc4c(C)cccc4C)cn3n2)cc1	none
COc1ccc(/C=C/C(=O)Nc2cc(S(=O)(=O)N3CCCCC3)ccc2N2CCCCC2)cc1OC	none
O=C(c1cc(C(F)(F)F)cc(C(F)(F)F)c1)N1CCC2(CCN(Cc3nccs3)CC2)CC1	none
COc1ccc2c3c([nH]c2c1)C(C)=NCC3	Cruzain noTriton 10µM!
O=C(Nc1cccc2cccnc12)c1cccc2ccccc12	none
O=C(CSc1nnc(-c2ccc(F)cc2)c2ccccc12)Nc1ccccc1	Cruzain noTriton 32µM
C(=C\c1nc(-c2ccccc2)oc1Nc1ccc2ccccc2c1)/c1ccccc1	Cruzain noTriton 25.1µM
CCOC(=O)CCCSc1nc(-c2ccc3c(c2)OCO3)cc(C(F)(F)F)c1C#N	Cruzain noTriton 25µM
CCN(Cc1ccccc1)Cc1c(O)ccc2c(=O)c(-c3ccc(Cl)cc3)coc12	none
COc1ccc(CCNC(=O)C(=O)NCC(c2ccco2)S(=O)(=O)c2ccc(F)cc2)cc1 (stereo not drawn)	none
Cc1cc(C)c2cc(CN(CCN3CCCC3)C(=O)Nc3ccc(F)cc3)c(=O)[nH]c2c1	Cruzain noTriton inconclusive
Cc1ccc(C(=O)CN2CCC(NC(=O)C3CCCCC3)CC2)cc1	Cruzain inh Det 25µM, Cruzain noTriton inconclusive
CC(C)=CCOc1ccc(/C=C/C(=O)c2ccc(OCC=C(C)C)cc2OCC(=O)O)cc1	Cruzain inh Det 20µM, Cruzain noTriton inconclusive
O=C(Nc1nc(-c2cc(Cl)sc2Cl)cs1)c1cccs1	Cruzain noTriton inconclusive
CC(=O)Nc1sc(C)c(C)c1C(=O)OCC(=O)Nc1cc(S(=O)(=O)N2CCCCC2)ccc1Cl	Cruzain noTriton 25.1µM
CC(=C/c1ccccc1)/C=N/Nc1nc(N2CCCCC2)nc(N2CCCCC2)n1	none
N#CC1=C(N)OC2=C(CCc3ccccc32)C1c1ccccc1 (stereo not drawn)	none
N=C1Sc2ccccc2C2=NCCCN12	none
O=C(OCCCN=C1NS(=O)(=O)c2ccccc21)C1CC(=O)N(c2ccc(Cl)cc2)C1 (stereo not drawn)	Cruzain noTriton inconclusive
CSc1ccc(CCNC(=O)c2cc3cc(S(=O)(=O)N4CCCCC4)ccc3n2C)cc1	Cruzain noTriton inconclusive
N=c1c(S(=O)(=O)c2ccccc2)cc2c(=O)n3ccccc3nc2n1CC1CCCO1 (stereo not drawn)	Cruzain inh Det 32µM, Cruzain noTriton inconclusive
COC(=O)c1cc(Br)ccc1-c1ccc(/C=N/n2nnnc2N)o1	Cruzain noTriton 12.6µM
CC(=O)c1ccc(-c2nc3ccccc3n2C)o1	Cruzain noTriton 15.8µM
Oc1c(/C=N/Nc2cccc3cccnc23)ccc2ccccc12	Cruzain noTriton 32µM
Cc1cccc(Cc2c(C)nc3nc(SCc4cccc(F)c4)nn3c2C)c1	none
Cc1ccc(/C=C2\CCC3=C2OC(N)=C(C#N)C3c2ccc(C)cc2)cc1 (stereo not drawn)	Cruzain noTriton 25µM
COc1cc(NC(=O)c2ccc(-n3cnc4cccnc43)cc2)cc(OC)c1	none
COc1ncnc2sc(-c3ccccc3)cc12	none
C=C(C)CSc1nc(-c2ccccc2)cc(-c2ccc(OC)cc2)c1C#N	none
CC(C)CCN1CC(O)=C(c2nc(-c3ccc(Cl)cc3)cs2)C1=N	Cruzain noTriton 25.1µM
c1coc(-c2nc(-c3ccco3)c(-c3ccco3)nc2-c2ccco2)c1	Cruzain inh Det 7.94µM, Cruzain noTriton inconclusive
O=C(COC(=O)c1ccc2c(c1)C(=O)N(c1cccc3ncccc13)C2=O)c1ccc(Cl)cc1	Cruzain noTriton inconclusive
CCc1ccc(NC(=O)CCc2c(C)nn(-c3ccc(N4CCCC4)nn3)c2C)cc1	Cruzain noTriton inconclusive
COc1ccc(N(C)S(=O)(=O)c2cccc(C(=O)OCC(=O)Nc3sc4c(c3C#N)CCCCC4)c2)cc1	Cruzain noTriton 12.6µM
Cc1ccc(CSc2sc(C(=O)c3ccccc3)c(N)c2C#N)cc1	Cruzain noTriton 20µM
CC(C)C[C@@H](CC(=O)N[C@@H](CCC(=O)O)CC(=O)O)NC(=O)[C@@H]1CCCC[C@H]1NC(=O)C[C@@H](NC(=O)C[C@H](CO)NC(=O)[C@@H]1CNCC[C@H]1N)C(C)C	none
Nc1ccc(C(=O)n2c3ccccc3c3ccccc32)cc1	Cruzain noTriton 25.1µM
CC(C)C(=O)Nc1ccc(N2CCCC2)cc1	none
O=C(Nc1ccc(CN2CCOCC2)cc1)c1ccc(-c2cc(Cl)ccc2Cl)o1	Cruzain noTriton 25.1µM
COc1cc(CCC(=O)NCc2ccc3c(c2)CCN3C(=O)c2cccc(C)c2)cc(OC)c1OC	none
